TsaE inh = YjeE (TsaE) inhibition, E. coli. purified YjeE enzyme, qHTS inhibition assay. P0AF67. 0.05% of 71,000 active. AID 605. Potency, µM
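Fluorescence polarization of a BODIPY Texas Red–ADP probe (2 uM) bound to purified YjeE (10 uM) was read after 15 min room-temperature incubation with compounds. Loss of polarization marks inhibitors; ADP serves as titrated control.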
Casp7 inh = allosteric or competitive inhibitors of human caspase-7 | AID 889 | 0.02% of 75,000 active | P55210 | recombinant caspase-7, Ac-DEVD-AFC fluorescence rate | Potency, µM (doses to about 57.5 µM), for inactives: top-dose activity change, negative = inhibition, usual class: inhibitors; active = well fitted inhibition curve with a large enough effect in the main read-out, with a control signal flat, not every such curve was filed as active; inconclusive = small, poorly fitted or top-dose-only effect, or a change in a side signal; note: potency is the fitted concentration of half-maximal effect; % of control where 0% means no effect
Target sequence (P55210 24-198 limits assumed): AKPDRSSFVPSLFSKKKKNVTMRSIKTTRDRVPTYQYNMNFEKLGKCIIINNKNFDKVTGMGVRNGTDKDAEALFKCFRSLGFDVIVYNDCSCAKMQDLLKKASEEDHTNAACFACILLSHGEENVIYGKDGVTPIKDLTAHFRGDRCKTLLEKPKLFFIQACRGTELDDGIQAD
Target sequence (P55210 207-303 limits assumed): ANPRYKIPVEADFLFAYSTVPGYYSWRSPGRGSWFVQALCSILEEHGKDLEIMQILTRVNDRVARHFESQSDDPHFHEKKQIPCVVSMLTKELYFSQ
BRCT inh green = inhibitors of human BRCA1 BRCT-phosphoprotein interaction (green fluorophore). P38398. BRCA1 BRCT-phosphopeptide binding, green fluorescence polarization. Potency, µM (series often up to 76.9 µM), without a hit: at the highest dose activity change, negative = inhibition, usual class: inhibitors. 0.05% of 75,000 active. AID 875;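 note: potency is the fitted concentration of half-maximal effect; plate controls were peptide without protein for full effect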
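Compounds were incubated for 12 min at room temperature with a complex of 100 nM fluorescein-tagged pBACH1 decapeptide and 250 nM His-tagged BRCT protein. Buffer was phosphate pH 7.3 with EDTA, DTT and Tween 20. Disruption of binding lowers the polarization signal.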
BRCT PPI red = inhibitors of human BRCA1 BRCT-phosphoprotein interaction (red fluorophore) | BRCT-phosphopeptide binding, red fluorescence polarization | AID 892 | 0.03% of 75,000 active | Potency, µM (top dose mostly 76.9 µM), for the others: top-dose activity change, negative = inhibition, most hits filed as inhibitors; note: % is set by controls: 0 for no effect and ±100 for the full control effect
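Rhodamine-labelled pBACH1 10-mer (100 nM) bound to BRCT domain (100 nM) at pH 7.3; compounds incubated 12 min room temperature, polarization read. Free peptide defines full inhibition; unlabelled decapeptide titrated as control.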
USP2a inh = blocks human ubiquitin-specific protease USP2a | 0.1% of 60,000 active | AID 927 | Potency, µM (highest dose often 38.3 µM), without a hit: at the highest dose activity change, negative = inhibition, most hits filed as inhibitors | O75604 | USP2a enzymatic assay, qHTS inhibition; note: potency is the fitted concentration of half-maximal effect; nearly all actives have a fitted effect of over 60% in size
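USP2 core (20 nM final) was preincubated with compound for 30 min at RT in 20 mM Tris-HCl pH 8.0, 2 mM CaCl2, 2 mM beta-mercaptoethanol; Ub-PLA2 (20 nM) plus NBD C6-HPC (20 uM) then added, fluorescence read after 2.5 h.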
Caspase-1 inhib = caspase-1 (human) inhibition, allosteric or competitive | Potency, µM (top dose mostly 57.5 µM), for the others: at the top dose activity change, negative = inhibition, most hits filed as inhibitors | P29466 | 0.03% of 75,000 active | Caspase-1 enzyme, Ac-WEHD-AFC fluorogenic rate;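 note: potency is the fitted concentration of half-maximal effect; plate controls were vehicle for no effect and no substrate for full effect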
Target sequence (P29466 120-297 limits assumed): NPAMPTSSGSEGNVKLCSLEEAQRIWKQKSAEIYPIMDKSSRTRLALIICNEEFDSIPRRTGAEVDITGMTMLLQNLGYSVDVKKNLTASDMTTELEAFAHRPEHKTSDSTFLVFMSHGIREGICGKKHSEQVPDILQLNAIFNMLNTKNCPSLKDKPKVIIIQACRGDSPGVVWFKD
Target sequence (P29466 317-404 limits assumed): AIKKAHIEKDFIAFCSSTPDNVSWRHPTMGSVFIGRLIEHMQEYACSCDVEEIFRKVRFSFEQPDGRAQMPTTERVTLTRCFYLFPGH
An asterisk follows results filed as active; [ ] = dose if it differs, or a comment. Hits are enriched below; roughly 0.21% of the tested compounds scored in any of these assays. Unless noted, calls come from the whole dose curve; as a rule, active = well fitted curve in the direction sought with a large enough effect; inconclusive = small, poorly fitted or top-dose-only effect, or another doubt; inactive = no such curve, though single readings can be large; an effect the other way counts as inactive or inconclusive.

What do the screens show for `CCN(c1cccc(C)c1)S(=O)(=O)c1ccc(O)c(C(=O)O)c1`?
Casp7 inh: -2.4%; BRCT inh green: -0.7%; BRCT PPI red: -1.2%; Caspase-1 inhib: -2.2%

How did COc1cc(OC)cc([C@H](CNc2ncnc3c2ncn3[C@@H]2O[C@@H](CO)[C@H](O)[C@@H]2O)c2ccccc2C)c1 do in these assays?
TsaE inh: inactive

What do the screens show for `CN(C)c1ccc(C(=C2C=CC(=[N+](C)C)C=C2)c2ccccc2)cc1`?
TsaE inh: inactive; Casp7 inh: -2.4%[11.5 µM]; BRCT inh green: 0.2%[15.4 µM]; BRCT PPI red: 0.6%[15.4 µM]; Caspase-1 inhib: 0.3%[11.5 µM]

How did CCC(C)Nc1ccc(NC(C)CC)cc1 (stereo not given) do in these assays?
TsaE inh: 100µM*; Casp7 inh: -10.1%; BRCT inh green: 0.2%; BRCT PPI red: -7.9%; Caspase-1 inhib: inconclusive

Results for CCNCCNC(=O)c1c(O)c2ccccc2n(CC)c1=O ?
TsaE inh: inactive; Casp7 inh: 1.1%; BRCT inh green: 1.6%; BRCT PPI red: 2.2%; USP2a inh: -3.0%; Caspase-1 inhib: 0.1%

How did C[C@]12CC[C@H]3c4ccc(OC[C@H]5CO5)cc4CC[C@H]3[C@H]1CC[C@@H]2O do in these assays?
Casp7 inh: 0.6%[11.5 µM]; BRCT inh green: -0.3%[15.4 µM]; BRCT PPI red: 0.4%[15.4 µM]; Caspase-1 inhib: -0.8%[11.5 µM]

What do the screens show for `COc1cccc(Nc2ncc3nc(C)c(=O)n(CCc4ccccc4)c3n2)c1`?
TsaE inh: inactive; Casp7 inh: inconclusive; BRCT inh green: -2.6%; BRCT PPI red: 0.4%; USP2a inh: 227.8%; Caspase-1 inhib: inconclusive

How did CO[C@@H]1COC(=O)C/C=C\[C@@H](C)[C@H](OC)COC(=O)[C@H](COCc2ccccc2)NC(=O)C/C=C\[C@H]1C do in these assays?
Casp7 inh: -1.1%[11.5 µM]; BRCT inh green: 12.2%[15.4 µM]; BRCT PPI red: -0.3%[15.4 µM]; Caspase-1 inhib: -0.3%[11.5 µM]

What do the screens show for `Cc1noc(C)c1-c1ccc2ncnc(NCCN3CCOCC3)c2c1`?
TsaE inh: inactive; Casp7 inh: -2.5%; BRCT inh green: -0.2%; BRCT PPI red: -2.9%; USP2a inh: 9.7%; Caspase-1 inhib: 1.5%

Results for C#C[C@]1(OC(C)=O)CCC2C3CCC4=CC(=O)CCC4C3CC[C@]21C (stereo not given in full) ?
Casp7 inh: -0.9%; BRCT inh green: -0.1%[3.08 µM]; BRCT PPI red: -1.0%; USP2a inh: 6.1%; Caspase-1 inhib: 0.8%

What do the screens show for `CC1Cc2c(COc3ccccc3)nc3c(c2CO1)CN(CCOc1ccccc1)CC3` (stereo not given)?
Casp7 inh: -2.7%[11.5 µM]; BRCT inh green: 2.0%[15.4 µM]; BRCT PPI red: 1.0%[15.4 µM]; Caspase-1 inhib: -4.7%[11.5 µM]

How did CCCOc1ccccc1-c1nc2n[nH]nc2c(=O)[nH]1 do in these assays?
TsaE inh: inactive; Casp7 inh: -7.6%; BRCT inh green: -0.8%[3.08 µM]; BRCT PPI red: -7.6%; USP2a inh: 10µM*; Caspase-1 inhib: -5.7%

Results for CC[C@H](C)C(=O)O[C@@H]1CCC=C2C=C[C@H](C)[C@@H](CC[C@H]3C[C@@H](O)CC(=O)O3)[C@H]21 ?
TsaE inh: inactive

Results for N=C(N)SCc1cccc(-c2nc3ccccc3c(=O)o2)c1 ?
TsaE inh: inactive; Casp7 inh: -0.5%[11.5 µM]; BRCT inh green: -0.1%[15.4 µM]; BRCT PPI red: -1.2%[15.4 µM]; Caspase-1 inhib: -4.0%[11.5 µM]

What do the screens show for `O=[N+]([O-])c1ccc2c(N=Nc3ccc4ccccc4c3O)c(O)cc(S(=O)(=O)O)c2c1`?
TsaE inh: 7.94µM*; Casp7 inh: -9.1%[11.5 µM]; BRCT inh green: -1.9%[15.4 µM]; BRCT PPI red: -3.2%[15.4 µM]; Caspase-1 inhib: -2.8%[11.5 µM]

What do the screens show for `C=CCn1c(=O)c(C(=O)NCCNCC)c(O)c2ccccc21`?
TsaE inh: inactive; Casp7 inh: 1.8%; BRCT inh green: 3.1%; BRCT PPI red: -0.5%; USP2a inh: 12.6µM*; Caspase-1 inhib: 1.1%

How did CCC(C)NC(=O)c1ccccc1C(=O)NC(C)CC (stereo not given) do in these assays?
TsaE inh: inactive; Casp7 inh: 0.4%; BRCT inh green: -1.7%; BRCT PPI red: -2.1%; USP2a inh: 4.8%; Caspase-1 inhib: 0.2%

How did CC/C(C)=N/O do in these assays?
TsaE inh: inactive; Casp7 inh: -0.6%; BRCT inh green: 0.0%; BRCT PPI red: -1.4%; Caspase-1 inhib: 0.1%

What do the screens show for `c1coc(-c2nc(-c3ccco3)c(-c3ccco3)nc2-c2ccco2)c1`?
TsaE inh: inactive; Casp7 inh: inconclusive; BRCT inh green: 12.6µM*; BRCT PPI red: inconclusive; USP2a inh: inconclusive

Results for CN(C)c1ccc(C(=C2C=CC(=[N+](C)C)C=C2)c2ccc(N(C)C)cc2)cc1 ?
TsaE inh: 5.01µM*; Casp7 inh: -15.0%; BRCT inh green: -1.8%[3.08 µM]; BRCT PPI red: -4.4%; USP2a inh: 10µM*; Caspase-1 inhib: -0.6%

Results for COC(=O)C/C=C\[C@@H](C)[C@@H](/C=N\OC[C@@H](O)[C@H]1O[C@H]2OC(C)(C)O[C@H]2[C@@H]1O)OC ?
Casp7 inh: 0.5%[11.5 µM]; BRCT inh green: 1.1%[15.4 µM]; BRCT PPI red: 0.3%[15.4 µM]; Caspase-1 inhib: 0.5%[11.5 µM]

Results for COc1ccc(-c2coc3ccc(OC4OC(COC(C)=O)C(OC(C)=O)C(OC(C)=O)C4OC(C)=O)cc3c2=O)cc1 (stereo not given) ?
Casp7 inh: -0.1%; BRCT inh green: -2.2%; BRCT PPI red: 2.4%; Caspase-1 inhib: -1.4%

What do the screens show for `CCCc1ccc(Oc2cn[nH]c2-c2ccc(O)cc2O)cc1`?
TsaE inh: inactive; Casp7 inh: -11.8%; BRCT inh green: -9.0%; BRCT PPI red: -1.5%; USP2a inh: 3.98µM*; Caspase-1 inhib: -9.5%

What do the screens show for `CN(C)CCNS(=O)(=O)N(C)C`?
TsaE inh: inactive; Casp7 inh: 1.0%[11.5 µM]; BRCT inh green: 0.6%[15.4 µM]; BRCT PPI red: -1.2%[15.4 µM]; Caspase-1 inhib: 0.3%[11.5 µM]

How did COC(=O)[C@H](N)Cc1ccc(Cl)cc1 do in these assays?
TsaE inh: inactive; Casp7 inh: -0.2%; BRCT inh green: -1.2%; BRCT PPI red: -0.5%; USP2a inh: -2.5%; Caspase-1 inhib: 1.4%

What do the screens show for `CC1=CC(C#N)(C#N)C(C#N)(C#N)C(c2ccccc2)N1` (stereo not given)?
TsaE inh: 50.1µM*; Casp7 inh: inconclusive; BRCT inh green: -6.1%; BRCT PPI red: -17.4%; USP2a inh: 1.7%

Results for Cc1c(Cl)cc(C(C)(C)C)c(O)c1Cc1c(C)c(Cl)cc(C(C)(C)C)c1O ?
TsaE inh: inactive; Casp7 inh: -1.0%[11.5 µM]; BRCT inh green: -0.1%[15.4 µM]; BRCT PPI red: -0.2%[15.4 µM]; Caspase-1 inhib: -2.0%[11.5 µM]

Assay outcomes as filed in PubChem.
